In all, about 330,000 compounds went through this assay and about 1,900 (0.58%) were called active. Another 4% or so got no clear call; they are omitted. No stated cut-off is given here; in the data, inconclusive means inhibition above about 70% without an active follow-up result; inactive means below that. Not all results are given here. Measured potencies and affinities stand elsewhere.
test: M. tuberculosis growth inhibition, HTS (AID 449762);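 further: bacterial growth assessed after seven days of incubation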; conditions: M. tuberculosis H37Rv growth inhibition, 7H9 media; at 25 µM; active compounds read high

SMILES	inhibition
CC1=C(c2ccc(F)cc2)[N+](=O)C(C)(C)N1[O-]	-6.06% (inactive)
Cc1ccc(C(C(=O)NC(C)(C)C)N(Cc2ccccc2)C(=O)c2snc(C(N)=O)c2N)o1 (configuration not stated)	-7.23% (inactive)
COc1ccc(/C=C2/C(=O)N(c3ccccc3)N=C2C)cc1OC	8.2% (inactive)
COc1cc(/C=C2/C(=O)N(c3ccccc3)N=C2C)ccc1OS(=O)(=O)c1ccccc1	11% (inactive)
CCOC(=O)N1CCN(Cc2ccc3ccccc3c2)CC1	9.89% (inactive)
CCCCC(=O)Nc1cccn2ncnc12	-5.05% (inactive)
O=C(Nc1cccn2ncnc12)C(Cl)Cl	8.05% (inactive)
Cc1ccc(/C=C2/SC(=S)N(CCC(=O)N3CCOCC3)C2=O)cc1	-5.59% (inactive)
CCCn1c(=N)n(CC(=O)c2ccc(Cl)cc2)c2ccccc21	20.9% (inactive)
CCCCn1c(=N)n(CC(=O)c2ccc(OC)cc2)c2ccccc21	2.91% (inactive)
Cc1ccc(S(=O)(=O)NCc2ccc(C(=O)NCc3cccnc3)cc2)cc1	-0.01% (inactive)
Cc1cc(NC(=O)c2cc(-c3cccc(Cl)c3)on2)no1	4.25% (inactive)
O=C(NNS(=O)(=O)c1ccccc1[N+](=O)[O-])c1ccccc1[N+](=O)[O-]	-1.87% (inactive)
C=CCSC1=N/C(=C\c2ccc3c(c2)OCO3)C(=O)S1	2.93% (inactive)
CCc1nc(N=C(N)N)nc2ccccc12	-2.46% (inactive)
Cc1nc(N=C(N)N)nc2ccccc12	0.45% (inactive)
Cc1cc(C2C(=O)c3ccccc3C2=O)c(C)c(C)c1C	30.3% (inactive)
Cc1ccc(C2C(=O)c3ccccc3C2=O)cc1	7.43% (inactive)
CC(=O)NC12CC3CC(C1)CC(C(=O)N(C)CC(=O)Nc1cccc(F)c1)(C3)C2	6.36% (inactive)
CC(NC(=O)c1cc(COc2c(F)cccc2F)on1)c1cnn(-c2ccccc2)c1 (configuration not stated)	1.01% (inactive)
CCCCn1c(N)c(N(CC(C)C)C(=O)C2CCN(c3ncnc4sc(C)c(C)c34)CC2)c(=O)[nH]c1=O	54.4% (inactive)
Cc1sc2ncnc(N3CCC(C(=O)N(C)CC(=O)Nc4ccccc4Cl)CC3)c2c1C	67.4% (inactive)
CNC(=O)CSc1nnc(-c2ccco2)n1-c1cccc(C)c1C	-8.51% (inactive)
O=C(Cc1ccc(F)cc1)NCCS(=O)(=O)N1CCN(c2ccccc2)CC1	-9.43% (inactive)

SMILES	inhibition
COc1ccc(/C=C2\SC(=S)N(Cc3cccnc3)C2=O)cc1C	12.2% (inactive)
Cc1ccc(S(=O)(=O)N2CCC(C(=O)OCC(=O)NCCc3ccccc3)CC2)cc1C	1.72% (inactive)
CCOC(=O)C1CCN(S(=O)(=O)c2ccc(C)c(C)c2)CC1	-5.37% (inactive)
COc1cccc(NC(=O)[C@H](Cc2ccccc2)NC(=O)[C@@H]2Cc3ccccc3CN2)c1	-7.04% (inactive)
O=C(Nc1ccc(C(F)(F)F)cc1-c1ccccc1)c1ccccc1	-5.73% (inactive)
O=C(Nc1cnccn1)C1c2ccccc2Oc2ccccc21	-4.63% (inactive)
CCOC(=O)c1c(C)[nH]c(C)c1C(=O)CN1C(=O)NC2(CCC(C)CC2)C1=O (configuration not stated)	-4.05% (inactive)
CCc1ccc2oc(-c3cc(N)cc(C)c3O)nc2c1	42.6% (inactive)
CCc1ccc2oc(-c3cc(N)ccc3O)nc2c1	-0.82% (inactive)
O=C1c2cc(O)cc(O)c2C(=O)c2c1cc(O)c([C@@H](CO)CCO)c2O	-12.7% (inactive)
O=C(O)c1cc(O)c2c(c1)C(=O)c1cc(O)cc(O)c1C2=O	-5.47% (inactive)
CCOc1ccccc1NC(=S)NC1CCCCC1	-19.5% (inactive)
CCc1nn(CC(=O)NCCN2CCN(C)CC2)c(=O)c2cc3c(OC)cccc3n12	7.05% (inactive)
CCc1ccc(N=CC2=C(O)CC(c3ccco3)CC2=O)cc1 (configuration not stated)	0.59% (inactive)
Cc1ccc(N=CC2=C(O)CC(c3ccco3)CC2=O)cc1 (configuration not stated)	-6.24% (inactive)
Cc1cccc(C)c1NC(=O)C1NC(=O)CC1c1ccccc1 (configuration not stated)	17.9% (inactive)
CCOc1ccc(C2/C(=C(/O)c3ccc(S(=O)(=O)N4CCCCC4)cc3)C(=O)C(=O)N2CCCOC)cc1OC (configuration not stated)	-12.5% (inactive)
COc1ccc(N(C(C)C(=O)NN=C2CCCC2)S(C)(=O)=O)cc1 (configuration not stated)	-2.55% (inactive)
COc1ccc(-n2ccnc2)cc1	1.26% (inactive)
Cc1ccc2cccc(Oc3ncnc4sc(C)c(C)c34)c2n1	42% (inactive)
COc1ccc2oc(C(=O)OCC(=O)Nc3cc(S(=O)(=O)N4CCOCC4)ccc3OC)c(C)c2c1	0.56% (inactive)
COc1ccccc1C(=O)NNC(=O)C(=O)NC(C)C	61.6% (inactive)
Cc1ccc2nc(SCc3nc4c(cnn4-c4ccccc4)c(=O)[nH]3)[nH]c2c1	0.73% (inactive)
